Hit rate of the full screen: of about 5,500 compounds, about 2,000 (36%) were called active. About 18% were inconclusive and are not listed. Cut-off read from the data, not from the text of the source: active = normalized growth mostly below about 0.91 (no sharp cut-off); inconclusive = no clear call, values can overlap the other calls; inactive = mostly above about 0.92. The list shows a part of the results.
Assay: chemical genetic growth profiling, strain panel (AID 1159580);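 note: tested at 20 µM; growth read once vehicle control cultures reached saturation at 30 °C; 1 = growth at the plate median or of vehicle wells; lower values mean less growth of the strain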
Settings: S. cerevisiae deletion strains, growth OD

Measured: normalized growth

CCOc1ccc(C(=O)c2ccc(OC)c(O)c2O)cc1
inactive: locus YAL021C, strain ccr4, active compounds read low 0.958 | locus YAL026C, strain drs2, active compounds read low 0.966 | locus YAL030W, strain snc1, active compounds read low 1.02 | locus YBL061C, strain skt5, active compounds read low 0.994 | locus YBR009C, strain hhf1, active compounds read low 0.962 | locus YBR023C, strain chs3, active compounds read low 0.977 | locus YBR171W, strain sec66, active compounds read low 1.02 | locus YBR231C, strain swc5, active compounds read low 0.939 | locus YBR279W, strain paf1, active compounds read low 0.973 | locus YCL011C, strain gbp2, active compounds read low 0.991 | locus YCL016C, strain dcc1, active compounds read low 0.973 | locus YCL061C, strain MRC1, active compounds read low 0.993 | locus YCL069W, strain vba3, active compounds read low 1.01 | locus YCR088W, strain abp1, active compounds read low 1.02 | locus YDL005C, strain med2, active compounds read low 1.05 | locus YDL040C, strain nat1, active compounds read low 1.01 | locus YDR001C, strain nth1, active compounds read low 1.03 | locus YDR069C, strain doa4, active compounds read low 0.974 | locus YDR137W, strain rgp1, active compounds read low 0.913 | locus YDR159W, strain sac3, active compounds read low 1.05 | locus YDR297W, strain sur2, active compounds read low 1.01 | locus YDR334W, strain swr1, active compounds read low 1.02 | locus YDR335W, strain msn5, active compounds read low 0.993 | locus YDR392W, strain spt3, active compounds read low 0.795 | locus YEL003W, strain gim4, active compounds read low 0.964 | locus YEL037C, strain rad23, active compounds read low 1.01 | locus YEL061C, strain CIN8 (second series), active compounds read low 1.02 | locus YER015W, strain faa2, active compounds read low 0.934 | locus YER016W, strain bim1, active compounds read low 1.01 | locus YER111C, strain swi4, active compounds read low 1.03 | locus YFR010W, strain ubp6, active compounds read low 1.01 | locus YGL167C, strain pmr1, active compounds read low 0.997 | locus YGL173C, strain kem1, active compounds read low 0.999 | locus YGL227W, strain vid30, active compounds read low 1.03 | locus YGL240W, strain doc1, active compounds read low 0.982 | locus YGL253W, strain hxk2, active compounds read low 1 | locus YHR013C, strain ard1, active compounds read low 0.961 | locus YHR027C, strain rpn1, active compounds read low 1.01 | locus YHR030C, strain SLT2, active compounds read low 0.892 | locus YHR079C, strain IRE1, active compounds read low 0.913 | locus YHR142W, strain chs7, active compounds read low 0.963 | locus YJL092W, strain hpr5, active compounds read low 1.02 | locus YJL095W, strain BCK1 (second series), active compounds read low 0.987 | locus YJL095W, strain BCK1, active compounds read low 0.923 | locus YJL115W, strain asf1, active compounds read low 1.04 | locus YJL129C, strain trk1, active compounds read low 1.04 | locus YJL154C, strain vps35, active compounds read low 1.03 | locus YJL164C, strain tpk1, active compounds read low 0.964 | locus YJL166W, strain qcr8, active compounds read low 0.959 | locus YJL187C, strain SWE1, active compounds read low 1 | locus YJR066W, strain TOR1, active compounds read low 0.826 | locus YKL160W, strain elf1, active compounds read low 0.951 | locus YKR026C, strain gcn3, active compounds read low 1.03 | locus YKR091W, strain srl3, active compounds read low 1.02 | locus YLL001W, strain dnm1, active compounds read low 0.981 | locus YLL026W, active compounds read low 1.03 | locus YLL041C, strain sdh2, active compounds read low 1.01 | locus YLR027C, strain aat2, active compounds read low 0.986 | locus YLR113W, strain HOG1, active compounds read low 0.953 | locus YLR221C, strain rsa3, active compounds read low 0.977 | locus YLR258W, strain gsy2, active compounds read low 1 | locus YLR262C, strain YPT6 (second series), active compounds read low 0.875 | locus YLR320W, strain mms22, active compounds read low 0.949 | locus YLR342W, strain FKS1, active compounds read low 0.958 | locus YLR357W, strain rsc2, active compounds read low 0.949 | locus YLR370C, strain arc18, active compounds read low 1.02 | locus YLR384C, strain iki3, active compounds read low 1.02 | locus YML120C, strain ndi1, active compounds read low 0.997 | locus YMR125W, strain sto1, active compounds read low 1.02 | locus YMR129W, active compounds read low 1.01 | locus YMR205C, strain PFK2, active compounds read low 1.01 | locus YMR231W, strain pep5, active compounds read low 0.992 | locus YNL071W, strain lat1, active compounds read low 0.972 | locus YNL183C, strain NPR1, active compounds read low 0.866 | locus YNL248C, strain rpa49, active compounds read low 1.03 | locus YNL322C, strain KRE1 (second series), active compounds read low 1.03 | locus YNR049C, strain mso1, active compounds read low 1.06 | locus YOR001W, strain rrp6, active compounds read low 0.996 | locus YOR070C, strain gyp1, active compounds read low 0.989 | locus YOR080W, strain dia2, active compounds read low 1.04 | locus YOR083W, strain WHI5, active compounds read low 0.953 | locus YOR106W, strain vam3, active compounds read low 0.892 | locus YOR231W, strain MKK1, active compounds read low 0.94 | locus YOR265W, strain rbl2, active compounds read low 1.01 | locus YOR270C, strain vph1, active compounds read low 0.918 | locus YOR290C, strain snf2, active compounds read low 0.955 | locus YPL078C, strain atp4, active compounds read low 0.957 | locus YPL106C, strain sse1, active compounds read low 0.957 | locus YPL240C, strain hsp82, active compounds read low 1.01 | locus YPL256C, strain CLN2, active compounds read low 0.954
active: locus YDR195W, strain ref2 1.15 [resistant] | locus YER155C, strain BEM2 (second series), active compounds read low 0.842 | locus YMR058W, strain fet3, active compounds read low 0.818 | locus YNL209W, strain ssb2, active compounds read low 0.909 | locus YPL051W, strain arl3, active compounds read low 0.878
